About 83,000 compounds went through this panel and 20% of them were active in at least one assay; those are over-represented in the sample as a whole.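 48-hour exposure, single concentration, 96-well plates; percent growth endpoint where 0 means no net growth. Active: below 10.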 The source made the active and inactive calls.
Assays:
Experiment in all cases: NCI-60 one-dose screen, 48 h (100 = growth as untreated, 0 = no growth, -100 = all killed)
Settings in all cases: 10 µM unless noted
[1] = test system: DU-145 prostate
[2] = test system: K-562 leukemia
[3] = test system: MALME-3M melanoma
[4] = test system: MDA-MB-231 breast
[5] = test system: RXF 393 renal
[6] = test system: SF-268 CNS
[7] = test system: SF-295 CNS
[8] = test system: SF-539 CNS
[9] = test system: UACC-257 melanoma
[10] = test system: M14 melanoma
[11] = test system: HCT-15 colon
[12] = test system: HT29 colon
[13] = test system: SNB-75 CNS
[14] = test system: SNB-19 CNS
[15] = test system: U251 CNS
[16] = test system: PC-3 prostate
[17] = test system: SK-MEL-5 melanoma
[18] = test system: UACC-62 melanoma
[19] = test system: LOX IMVI melanoma
[20] = test system: SK-MEL-28 melanoma

Measured: growth

c1ccc2cc(Cn3cc[n+](Cc4ccc5ccccc5c4)c3)ccc2c1
inactive: [1] 53.2% | [2] 22.5% | [3] 13.8% | [4] 18.7% | [5] 35.1% | [6] 32.1% | [7] 70.3% | [8] 50.2% | [10] 16.1% | [11] 91.2% | [13] 19.3% | [14] 29.8% | [15] 21.8% | [16] 15.4% | [18] 10.3% | [19] 37.5% | [20] 20.3%
active: [9] -9.54% | [12] -31% | [17] -46.4%

COC(CCP(=O)(c1ccccc1)c1ccccc1)(C(=O)c1ccccc1)c1ccccc1 (stereo unspecified)
inactive: [1] 111% | [3] 96.3% | [4] 73.6% | [5] 76.2% | [6] 86.1% | [7] 32.1% | [8] 87.2% | [9] 64.3% | [10] 63% | [11] 52.6% | [12] 57.5% | [13] 84.9% | [14] 71.6% | [15] 71.3% | [17] 34.3% | [18] 53.8% | [19] 64.6% | [20] 89.1%
active: [2] 9.03% | [16] -46.2%

COc1cc(CNC(=O)CCCC/C=C/C(C)C)ccc1OCc1cn(-c2cccc([N+](=O)[O-])c2)nn1
inactive: [1] 109% | [2] 81.5% | [3] 103% | [4] 88.4% | [5] 92.7% | [6] 92.3% | [7] 104% | [8] 94.4% | [9] 94.4% | [10] 93.5% | [11] 77.9% | [12] 88.9% | [13] 92% | [14] 68.2% | [15] 85.3% | [16] 82.2% | [17] 93.2% | [18] 70.1% | [19] 92.9%

CCNc1nc(-c2ccc(Cl)c(OC)c2)c(-c2ccnc(NCCNS(=O)(=O)c3ccc(Cl)cc3)n2)s1
inactive: [1] 44.3% | [2] 18.3% | [3] 46.2% | [5] 18.9% | [6] 37% | [7] 17.2% | [8] 38.3% | [9] 50.4% | [10] 29.7% | [11] 16.7% | [13] 46.1% | [14] 34.2% | [15] 17.3% | [17] 13.5% | [18] 24.6% | [19] 13.9%
active: [4] 0.973% | [12] 5.01% | [16] 9.83%

c1ccc2[nH]c(-c3ccc(-c4nccc5c4[nH]c4ccccc45)cc3)nc2c1
inactive: [1] 67.4% | [3] 90.4% | [4] 30.2% | [5] 44.6% | [6] 52.3% | [7] 75.1% | [9] 81.8% | [10] 72.8% | [11] 38.7% | [13] 64.9% | [14] 55.1% | [15] 24.2% | [16] 85.7% | [17] 62.6% | [19] 10.8%
active: [2] 3.52% | [8] -40.4% | [12] 4.38% | [18] -24%

CN1C(=O)N(C)C2C1NN=c1s/c(=C\c3ccccc3F)c(=O)n12 (stereo unspecified)
active: [2] 9.52% | [5] -6.27% | [8] -23.8% | [10] 9.53% | [12] 2.25% | [13] -4.89%
inactive: [1] 15.9% | [3] 44.9% | [4] 13.2% | [6] 65.5% | [7] 14.6% | [9] 54.5% | [11] 13.3% | [14] 24.1% | [15] 14.5% | [16] 27.4% | [17] 16.7% | [18] 21% | [19] 20.6%

CC/C(=C(/c1ccc(Cl)cc1)c1ccc(OCCN2CCCC2)cc1)c1ccccc1
active: [2] 4.31% | [11] 6.41% | [12] -25.4%
inactive: [1] 80.4% | [3] 68.8% | [4] 73.6% | [5] 55.2% | [6] 73.3% | [7] 79% | [8] 74.8% | [9] 74% | [10] 37.1% | [13] 96.3% | [14] 60.6% | [15] 32.1% | [16] 40.4% | [17] 22.4% | [18] 79.2% | [19] 32.4% | [20] 76.9%

O=C(Nc1ccc(Cl)cc1)C1=NCCCCN1
inactive: [1] 84.1% | [2] 42.3% | [3] 96.7% | [4] 97.9% | [5] 106% | [6] 77.7% | [7] 93.4% | [8] 95.8% | [9] 99.7% | [10] 75.7% | [11] 55.4% | [12] 89.6% | [13] 95.6% | [14] 101% | [15] 90.9% | [16] 73% | [17] 93.6% | [18] 45.1% | [19] 30.5% | [20] 111%

Source: PubChem BioAssay (NCI)
